# Test results: paper PMC7862700, “An all-to-all approach to the identification of sequence-specific readers for epigenetic DNA modifications on cytosine”
# What was measured:
# Test in all cases: DAPPL (digital affinity profiling via proximity ligation, sequencing); 10 mM Tris-HCl pH 7.5, 50 mM NaCl, 1 mM DTT, 4% glycerol, room temperature, 30 min; GST-TFs on glutathione beads, 16-mer random dsDNA library, 0.1% formaldehyde crosslink after washing; high values mean tight binding
# FLI1 = target: T1, FLI1 (Homo sapiens, UniProt Q01543 1-452); conditions: protein: recombinant; tags: N-terminal GST; dsDNA, one strand shown
# T1 sequence: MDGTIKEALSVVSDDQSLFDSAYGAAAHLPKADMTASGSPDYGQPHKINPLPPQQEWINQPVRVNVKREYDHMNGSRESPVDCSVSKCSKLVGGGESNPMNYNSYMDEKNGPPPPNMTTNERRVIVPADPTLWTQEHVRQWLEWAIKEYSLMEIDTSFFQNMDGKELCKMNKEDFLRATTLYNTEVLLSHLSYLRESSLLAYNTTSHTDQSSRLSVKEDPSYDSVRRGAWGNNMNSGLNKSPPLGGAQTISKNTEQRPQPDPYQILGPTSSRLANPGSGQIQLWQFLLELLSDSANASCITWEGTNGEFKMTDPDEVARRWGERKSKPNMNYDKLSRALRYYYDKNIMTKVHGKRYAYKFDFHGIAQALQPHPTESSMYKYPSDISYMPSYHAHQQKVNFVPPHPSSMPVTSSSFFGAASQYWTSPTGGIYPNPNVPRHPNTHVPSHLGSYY
# Summary of the method: (§1)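 Human transcription factors carrying a GST fusion were produced in yeast, bound to glutathione beads, tagged with DNA barcodes and pooled together with a tag-only sample. Each pool was held with 200 nmole of a random double-stranded 16-mer DNA library in Tris/NaCl/DTT/glycerol buffer for 30 min at room temperature, then washed, crosslinked in 0.1% formaldehyde, proximity-ligated with BsaI/T4 ligase (1 h, 37 °C), PCR-amplified and sequenced on an Illumina NextSeq500. Binding signal is the read frequency of each hexamer for a given factor divided by its frequency in the tag-only sample.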
# ELK1 = target: T2, ELK1 (Homo sapiens, UniProt P19419 1-428); conditions: protein: recombinant; tags: N-terminal GST; dsDNA, one strand shown
# T2 sequence: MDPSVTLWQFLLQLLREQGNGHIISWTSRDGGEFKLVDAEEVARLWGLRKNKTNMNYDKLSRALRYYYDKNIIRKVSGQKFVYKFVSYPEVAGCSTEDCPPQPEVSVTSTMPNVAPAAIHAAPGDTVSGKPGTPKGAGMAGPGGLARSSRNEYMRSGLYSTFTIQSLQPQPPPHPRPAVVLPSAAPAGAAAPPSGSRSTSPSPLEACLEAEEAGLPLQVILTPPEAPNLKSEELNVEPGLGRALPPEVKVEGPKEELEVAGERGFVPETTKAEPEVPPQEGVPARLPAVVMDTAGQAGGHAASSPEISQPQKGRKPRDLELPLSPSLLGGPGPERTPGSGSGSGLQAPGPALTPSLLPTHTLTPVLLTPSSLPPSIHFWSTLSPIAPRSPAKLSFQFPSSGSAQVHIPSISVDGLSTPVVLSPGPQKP
# Summary of the method: as §1
# GABPA = target: T3, GABPA (Homo sapiens, UniProt Q06546 1-454); conditions: protein: recombinant; tags: N-terminal GST; dsDNA, one strand shown
# T3 sequence: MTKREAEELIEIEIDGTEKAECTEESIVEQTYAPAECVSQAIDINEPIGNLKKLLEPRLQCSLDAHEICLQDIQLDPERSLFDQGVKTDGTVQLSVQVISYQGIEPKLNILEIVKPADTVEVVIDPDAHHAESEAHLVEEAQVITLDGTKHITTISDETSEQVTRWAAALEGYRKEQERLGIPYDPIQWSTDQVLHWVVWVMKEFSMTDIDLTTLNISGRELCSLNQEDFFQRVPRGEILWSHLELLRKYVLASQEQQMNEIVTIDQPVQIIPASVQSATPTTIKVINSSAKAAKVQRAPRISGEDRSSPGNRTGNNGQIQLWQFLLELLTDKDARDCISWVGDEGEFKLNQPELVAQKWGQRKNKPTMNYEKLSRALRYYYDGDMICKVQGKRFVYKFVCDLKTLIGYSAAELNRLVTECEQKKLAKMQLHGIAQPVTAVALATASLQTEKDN
# Summary of the method: as §1
# ERG = target: T4, ERG (Homo sapiens, UniProt P11308 1-479); conditions: protein: recombinant; tags: N-terminal GST; dsDNA, one strand shown
# T4 sequence: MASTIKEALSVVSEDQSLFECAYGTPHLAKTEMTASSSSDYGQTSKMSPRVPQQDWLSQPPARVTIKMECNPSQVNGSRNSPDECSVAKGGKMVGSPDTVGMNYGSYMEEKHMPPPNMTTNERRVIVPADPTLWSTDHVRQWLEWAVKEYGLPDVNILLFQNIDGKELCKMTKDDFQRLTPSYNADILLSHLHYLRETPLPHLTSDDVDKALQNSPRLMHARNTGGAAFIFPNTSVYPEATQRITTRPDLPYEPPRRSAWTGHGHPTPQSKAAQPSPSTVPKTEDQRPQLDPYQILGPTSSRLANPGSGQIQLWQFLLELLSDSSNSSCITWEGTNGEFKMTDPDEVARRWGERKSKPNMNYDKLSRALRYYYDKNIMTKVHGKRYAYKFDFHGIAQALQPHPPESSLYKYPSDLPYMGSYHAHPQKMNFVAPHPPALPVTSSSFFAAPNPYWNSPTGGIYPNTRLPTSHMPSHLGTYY
# Summary of the method: as §1
# ELF1 = ELF1 (Homo sapiens, UniProt P32519 1-619); conditions: protein: recombinant; tags: N-terminal GST; dsDNA, one strand shown
# Chain of ELF1 (P32519 whole entry): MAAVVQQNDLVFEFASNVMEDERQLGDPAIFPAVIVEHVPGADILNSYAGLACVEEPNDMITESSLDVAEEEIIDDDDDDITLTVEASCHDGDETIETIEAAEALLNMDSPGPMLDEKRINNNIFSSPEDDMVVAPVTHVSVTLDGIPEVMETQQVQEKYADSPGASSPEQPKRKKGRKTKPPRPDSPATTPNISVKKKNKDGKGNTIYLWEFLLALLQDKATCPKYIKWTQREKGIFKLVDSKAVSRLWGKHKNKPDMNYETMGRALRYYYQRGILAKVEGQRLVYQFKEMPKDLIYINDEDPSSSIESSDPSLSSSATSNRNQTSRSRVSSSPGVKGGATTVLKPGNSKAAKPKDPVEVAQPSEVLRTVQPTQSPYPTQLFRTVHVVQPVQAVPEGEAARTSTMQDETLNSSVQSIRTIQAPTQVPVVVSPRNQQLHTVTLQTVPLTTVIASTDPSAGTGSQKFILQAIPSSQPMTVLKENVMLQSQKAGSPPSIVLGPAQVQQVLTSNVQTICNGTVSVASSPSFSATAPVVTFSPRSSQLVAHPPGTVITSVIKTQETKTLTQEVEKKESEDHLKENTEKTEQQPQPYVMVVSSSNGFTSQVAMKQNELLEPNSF
# Summary of the method: as §1
# EHF = target: T5, EHF (Homo sapiens, UniProt Q9NZC4 1-300); conditions: protein: recombinant; tags: N-terminal GST; dsDNA, one strand shown
# T5 sequence: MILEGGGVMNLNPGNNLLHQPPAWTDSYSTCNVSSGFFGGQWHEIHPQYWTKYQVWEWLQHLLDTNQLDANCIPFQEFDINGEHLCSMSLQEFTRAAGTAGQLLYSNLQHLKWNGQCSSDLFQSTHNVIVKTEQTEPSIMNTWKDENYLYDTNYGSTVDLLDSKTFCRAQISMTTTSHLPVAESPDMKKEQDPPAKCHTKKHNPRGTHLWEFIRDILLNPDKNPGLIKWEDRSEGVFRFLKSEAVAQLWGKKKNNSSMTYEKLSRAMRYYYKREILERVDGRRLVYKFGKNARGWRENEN
# Summary of the method: as §1
# SPI1 = SPI1 (Homo sapiens, UniProt P17947 1-270); conditions: protein: recombinant; tags: N-terminal GST; dsDNA, one strand shown
# Summary of the method: as §1
# SPIB = SPIB (Homo sapiens, UniProt Q01892 1-262); conditions: protein: recombinant; tags: N-terminal GST; dsDNA, one strand shown
# Chain of SPIB (Q01892 whole entry): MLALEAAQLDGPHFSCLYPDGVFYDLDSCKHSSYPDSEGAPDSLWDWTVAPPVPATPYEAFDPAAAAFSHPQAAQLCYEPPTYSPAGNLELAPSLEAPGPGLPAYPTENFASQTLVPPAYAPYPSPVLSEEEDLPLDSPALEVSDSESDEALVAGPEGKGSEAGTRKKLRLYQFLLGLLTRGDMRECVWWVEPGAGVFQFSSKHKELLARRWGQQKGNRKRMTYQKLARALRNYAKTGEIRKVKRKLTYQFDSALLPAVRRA
# Summary of the method: as §1
# ELK3 = target: T6, ELK3 (Homo sapiens, UniProt P41970 1-407); conditions: protein: recombinant; tags: N-terminal GST; dsDNA, one strand shown
# T6 sequence: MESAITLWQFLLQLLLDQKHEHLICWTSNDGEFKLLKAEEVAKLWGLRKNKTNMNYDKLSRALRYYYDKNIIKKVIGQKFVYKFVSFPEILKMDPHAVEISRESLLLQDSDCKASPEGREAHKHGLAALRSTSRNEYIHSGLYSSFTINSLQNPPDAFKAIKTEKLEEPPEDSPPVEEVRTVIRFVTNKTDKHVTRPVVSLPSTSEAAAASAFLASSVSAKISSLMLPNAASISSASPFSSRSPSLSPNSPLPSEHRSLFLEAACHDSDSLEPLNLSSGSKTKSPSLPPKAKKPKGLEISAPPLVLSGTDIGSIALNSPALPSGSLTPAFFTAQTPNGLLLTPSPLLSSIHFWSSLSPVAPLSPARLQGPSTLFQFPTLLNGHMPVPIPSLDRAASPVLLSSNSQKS
# Summary of the method: as §1
# FEV = target: T7, FEV (Homo sapiens, UniProt Q99581 1-238); conditions: protein: recombinant; tags: N-terminal GST; dsDNA, one strand shown
# T7 sequence: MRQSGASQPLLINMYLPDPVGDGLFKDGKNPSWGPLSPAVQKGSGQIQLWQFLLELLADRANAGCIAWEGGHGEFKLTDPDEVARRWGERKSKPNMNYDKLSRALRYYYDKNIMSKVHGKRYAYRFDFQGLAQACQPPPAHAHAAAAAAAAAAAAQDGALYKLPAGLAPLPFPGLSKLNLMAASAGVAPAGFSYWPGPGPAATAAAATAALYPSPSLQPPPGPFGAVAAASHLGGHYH
# Summary of the method: as §1
# ETV5 = ETV5 (Homo sapiens, UniProt P41161 1-510); conditions: protein: recombinant; tags: N-terminal GST; dsDNA, one strand shown
# Chain of ETV5 (P41161 whole entry): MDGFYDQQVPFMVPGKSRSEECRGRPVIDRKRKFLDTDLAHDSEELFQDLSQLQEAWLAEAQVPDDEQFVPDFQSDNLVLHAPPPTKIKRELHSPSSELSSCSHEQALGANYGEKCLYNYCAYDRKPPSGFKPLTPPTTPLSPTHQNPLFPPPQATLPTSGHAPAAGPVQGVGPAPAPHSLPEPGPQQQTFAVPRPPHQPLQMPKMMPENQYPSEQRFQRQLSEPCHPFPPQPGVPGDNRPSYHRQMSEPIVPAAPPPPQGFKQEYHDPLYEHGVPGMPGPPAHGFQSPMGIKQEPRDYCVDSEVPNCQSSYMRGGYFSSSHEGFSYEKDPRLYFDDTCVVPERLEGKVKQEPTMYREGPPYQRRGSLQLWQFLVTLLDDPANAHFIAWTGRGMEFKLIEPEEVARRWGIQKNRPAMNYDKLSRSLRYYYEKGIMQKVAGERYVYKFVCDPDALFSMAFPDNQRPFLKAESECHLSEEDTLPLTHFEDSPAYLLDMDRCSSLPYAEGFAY
# Summary of the method: as §1
# HSF1 = HSF1 (Homo sapiens, UniProt Q00613 1-529); conditions: protein: recombinant; tags: N-terminal GST; chain copies: 3; dsDNA, one strand shown
# Chain of HSF1 (Q00613 whole entry): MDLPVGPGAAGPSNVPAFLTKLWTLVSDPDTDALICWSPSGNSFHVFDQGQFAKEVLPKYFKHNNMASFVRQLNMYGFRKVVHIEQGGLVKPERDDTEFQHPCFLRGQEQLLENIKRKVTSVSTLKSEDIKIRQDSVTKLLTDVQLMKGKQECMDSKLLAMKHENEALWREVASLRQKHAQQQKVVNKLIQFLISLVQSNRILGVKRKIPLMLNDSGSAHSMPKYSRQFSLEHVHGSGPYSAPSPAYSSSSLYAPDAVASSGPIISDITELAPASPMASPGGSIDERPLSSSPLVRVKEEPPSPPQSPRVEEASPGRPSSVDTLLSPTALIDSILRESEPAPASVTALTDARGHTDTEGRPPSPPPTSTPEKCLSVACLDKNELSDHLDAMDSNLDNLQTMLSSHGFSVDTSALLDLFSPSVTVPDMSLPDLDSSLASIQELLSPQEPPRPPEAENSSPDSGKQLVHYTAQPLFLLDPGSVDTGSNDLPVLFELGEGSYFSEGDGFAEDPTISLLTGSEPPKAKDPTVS
# Summary of the method: as §1
# SPIC = target: T8, SPIC (Homo sapiens, UniProt Q8N5J4 1-248); conditions: protein: recombinant; tags: N-terminal GST; dsDNA, one strand shown
# T8 sequence: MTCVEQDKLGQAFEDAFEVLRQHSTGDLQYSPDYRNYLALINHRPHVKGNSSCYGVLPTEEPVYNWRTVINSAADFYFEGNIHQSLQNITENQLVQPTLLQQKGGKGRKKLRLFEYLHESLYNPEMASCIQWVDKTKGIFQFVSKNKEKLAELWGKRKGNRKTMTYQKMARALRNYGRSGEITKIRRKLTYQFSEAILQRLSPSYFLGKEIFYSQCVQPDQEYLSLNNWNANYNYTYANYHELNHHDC
# Summary of the method: as §1
# ELF4 = ELF4 (Homo sapiens, UniProt Q99607 1-663); conditions: protein: recombinant; tags: N-terminal GST; dsDNA, one strand shown
# Chain of ELF4 (Q99607 whole entry): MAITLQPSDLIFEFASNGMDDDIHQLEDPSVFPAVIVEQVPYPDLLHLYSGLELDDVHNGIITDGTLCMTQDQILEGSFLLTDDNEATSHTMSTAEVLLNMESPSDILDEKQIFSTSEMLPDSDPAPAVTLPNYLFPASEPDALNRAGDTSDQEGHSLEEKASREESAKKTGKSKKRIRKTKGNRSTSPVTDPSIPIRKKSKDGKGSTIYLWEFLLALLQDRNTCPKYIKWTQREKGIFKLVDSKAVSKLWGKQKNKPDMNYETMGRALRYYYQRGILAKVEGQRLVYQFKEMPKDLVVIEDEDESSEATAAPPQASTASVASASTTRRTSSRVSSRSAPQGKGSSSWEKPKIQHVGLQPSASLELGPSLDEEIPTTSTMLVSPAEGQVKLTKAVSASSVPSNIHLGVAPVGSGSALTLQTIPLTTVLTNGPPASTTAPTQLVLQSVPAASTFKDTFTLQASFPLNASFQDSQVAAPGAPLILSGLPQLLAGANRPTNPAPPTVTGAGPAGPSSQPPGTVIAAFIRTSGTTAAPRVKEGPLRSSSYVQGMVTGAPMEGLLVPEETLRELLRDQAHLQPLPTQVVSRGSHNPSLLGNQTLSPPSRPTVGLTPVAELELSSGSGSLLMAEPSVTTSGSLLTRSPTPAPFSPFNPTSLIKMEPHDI
# Summary of the method: as §1
# ELK4 = target: T9, ELK4 (Homo sapiens, UniProt P28324-2 1-405); conditions: protein: recombinant; tags: N-terminal GST; dsDNA, one strand shown
# T9 sequence: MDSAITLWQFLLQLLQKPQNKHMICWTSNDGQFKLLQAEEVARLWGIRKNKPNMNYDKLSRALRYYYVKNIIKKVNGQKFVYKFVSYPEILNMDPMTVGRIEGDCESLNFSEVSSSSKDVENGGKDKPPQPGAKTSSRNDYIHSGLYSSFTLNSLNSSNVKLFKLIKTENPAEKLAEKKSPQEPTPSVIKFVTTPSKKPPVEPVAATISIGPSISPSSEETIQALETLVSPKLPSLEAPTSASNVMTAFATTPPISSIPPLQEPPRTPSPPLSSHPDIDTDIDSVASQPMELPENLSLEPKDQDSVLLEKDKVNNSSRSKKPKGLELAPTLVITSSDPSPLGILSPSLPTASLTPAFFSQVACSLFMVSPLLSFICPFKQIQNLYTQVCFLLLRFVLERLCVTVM
# Summary of the method: as §1
# ETV2 = target: T10, ETV2 (Homo sapiens, UniProt O00321 1-342); conditions: protein: recombinant; tags: N-terminal GST; dsDNA, one strand shown
# T10 sequence: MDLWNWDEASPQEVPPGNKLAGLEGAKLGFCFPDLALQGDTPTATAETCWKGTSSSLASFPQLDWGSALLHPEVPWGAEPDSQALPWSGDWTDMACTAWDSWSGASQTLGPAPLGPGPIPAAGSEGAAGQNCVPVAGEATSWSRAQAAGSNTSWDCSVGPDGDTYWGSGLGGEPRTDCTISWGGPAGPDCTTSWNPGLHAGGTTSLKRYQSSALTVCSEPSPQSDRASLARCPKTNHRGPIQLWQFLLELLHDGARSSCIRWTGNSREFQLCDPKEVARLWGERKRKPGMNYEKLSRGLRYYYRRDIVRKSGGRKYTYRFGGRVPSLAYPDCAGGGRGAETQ
# Summary of the method: as §1
# ELF3 = target: T11, ELF3 (Homo sapiens, UniProt P78545 1-371); conditions: protein: recombinant; tags: N-terminal GST; dsDNA, one strand shown
# T11 sequence: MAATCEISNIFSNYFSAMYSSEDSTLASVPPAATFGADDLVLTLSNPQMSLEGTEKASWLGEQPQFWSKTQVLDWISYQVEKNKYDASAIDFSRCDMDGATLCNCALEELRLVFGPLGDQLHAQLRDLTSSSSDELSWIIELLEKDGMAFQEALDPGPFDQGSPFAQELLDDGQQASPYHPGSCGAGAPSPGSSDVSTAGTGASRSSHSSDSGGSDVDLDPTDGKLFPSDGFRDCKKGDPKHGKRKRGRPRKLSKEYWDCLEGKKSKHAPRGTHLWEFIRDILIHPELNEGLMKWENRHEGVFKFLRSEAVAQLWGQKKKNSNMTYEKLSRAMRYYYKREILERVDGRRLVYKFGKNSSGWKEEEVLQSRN
# Summary of the method: as §1
# CRX = CRX (Homo sapiens, UniProt O43186 1-299); conditions: protein: recombinant; tags: N-terminal GST; dsDNA, one strand shown
# Chain of CRX (O43186 whole entry): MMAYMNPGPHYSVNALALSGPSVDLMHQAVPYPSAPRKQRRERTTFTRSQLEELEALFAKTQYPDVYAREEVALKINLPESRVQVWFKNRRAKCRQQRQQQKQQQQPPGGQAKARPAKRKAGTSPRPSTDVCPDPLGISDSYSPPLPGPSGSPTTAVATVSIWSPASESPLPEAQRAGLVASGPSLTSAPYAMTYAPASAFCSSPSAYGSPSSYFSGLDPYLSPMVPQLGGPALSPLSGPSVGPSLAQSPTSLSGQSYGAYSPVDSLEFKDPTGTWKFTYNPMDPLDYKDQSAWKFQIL
# Summary of the method: as §1
# ETV1 = ETV1 (Homo sapiens, UniProt P50549 1-477); conditions: protein: recombinant; tags: N-terminal GST; dsDNA, one strand shown
# Chain of ETV1 (P50549 whole entry): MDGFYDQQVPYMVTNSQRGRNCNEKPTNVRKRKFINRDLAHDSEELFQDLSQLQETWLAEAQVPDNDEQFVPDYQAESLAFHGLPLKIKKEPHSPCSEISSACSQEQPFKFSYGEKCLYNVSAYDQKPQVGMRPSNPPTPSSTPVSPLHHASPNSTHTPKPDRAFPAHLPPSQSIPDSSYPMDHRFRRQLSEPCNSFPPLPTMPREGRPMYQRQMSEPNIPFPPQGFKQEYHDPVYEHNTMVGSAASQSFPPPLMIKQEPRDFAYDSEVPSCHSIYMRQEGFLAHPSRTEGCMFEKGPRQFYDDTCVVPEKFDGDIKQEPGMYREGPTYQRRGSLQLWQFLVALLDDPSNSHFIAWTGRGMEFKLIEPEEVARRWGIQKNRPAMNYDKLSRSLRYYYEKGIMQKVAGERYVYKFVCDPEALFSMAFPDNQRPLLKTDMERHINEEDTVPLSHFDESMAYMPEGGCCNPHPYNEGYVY
# Summary of the method: as §1
sequence,measurement,setting,value
TATCGA,binding signal,FLI1,"1.36 fold enrichment (6-mer frequency, TF over GST control)"
same,binding signal,ELK1,"1.28 fold enrichment (6-mer frequency, TF over GST control)"
same,binding signal,GABPA,"1.32 fold enrichment (6-mer frequency, TF over GST control)"
same,binding signal,ERG,"1.36 fold enrichment (6-mer frequency, TF over GST control)"
same,binding signal,ELF1,"1.36 fold enrichment (6-mer frequency, TF over GST control)"
same,binding signal,EHF,"1.35 fold enrichment (6-mer frequency, TF over GST control)"
same,binding signal,SPI1,"1.34 fold enrichment (6-mer frequency, TF over GST control)"
same,binding signal,SPIB,"1.25 fold enrichment (6-mer frequency, TF over GST control)"
same,binding signal,ELK3,"1.34 fold enrichment (6-mer frequency, TF over GST control)"
same,binding signal,FEV,"1.2 fold enrichment (6-mer frequency, TF over GST control)"
same,binding signal,ETV5,"1.29 fold enrichment (6-mer frequency, TF over GST control)"
same,binding signal,HSF1,"1.83 fold enrichment (6-mer frequency, TF over GST control)"
same,binding signal,SPIC,"1.28 fold enrichment (6-mer frequency, TF over GST control)"
same,binding signal,ELF4,"1.34 fold enrichment (6-mer frequency, TF over GST control)"
same,binding signal,ELK4,"1.37 fold enrichment (6-mer frequency, TF over GST control)"
same,binding signal,ETV2,"1.44 fold enrichment (6-mer frequency, TF over GST control)"
same,binding signal,ELF3,"1.55 fold enrichment (6-mer frequency, TF over GST control)"
same,binding signal,CRX,"1.59 fold enrichment (6-mer frequency, TF over GST control)"
same,binding signal,ETV1,"1.31 fold enrichment (6-mer frequency, TF over GST control)"
